# Measurements reported in PubChem BioAssay AID720580 (National Center for Advancing Translational Sciences (NCATS), 2013).
# The campaign covered roughly 330,000 compounds. About 1,500 (0.45%) were called active. Not shown: some 6% with an inconclusive outcome. Many of the other results were omitted from the sample, so actives are more common in it than they were. Unmarked numbers belong to inactive results. The call rests on the fitted dose curve; tested in A549 cells.
# Experiment: qHTS for Stage-Specific Inhibitors of Vaccinia Orthopoxvirus: Venus Reporter Primary qHTS; further: nearly all actives have a fitted effect of over 30% in size
# Conditions: Vaccinia virus Venus reporter expression, fluorescence; series mostly up to 36.5 µM; activity change, negative = inhibition: at the top concentration
# On the % scale 0 is the no-effect control and ±100 the full control effect; potency means the concentration at half of the fitted maximal effect.
Structure (SMILES),"activity change, negative = inhibition",Potency
CN(C)C(=O)c1coc2nc3ccccc3nc12,31.2%,–
O=c1[nH]c(NCCO)nnc1Cc1ccc(Cl)cc1,1.34%,–
COc1ccc(CCNC(=O)CCc2ccccc2O)cc1OC,3.53%,–
CC(=O)Nc1cccc(-c2csc(Nc3cccc(C)n3)n2)c1,-23.1%,–
CNC(=O)C(NC(=O)c1ccccc1)=C(C)C,-8.97%,–
Cc1ccc(NC(=O)NC(=O)c2ccccc2)cc1F,-7.1%,–
CCOc1cc(C=NNC(=O)CCCC(=O)NN=Cc2ccc(O)c(OCC)c2)ccc1O,4.08%,–
O=C(NC1(C(F)(F)F)NC(=O)N(C2CCCCC2)C1=O)c1ccco1 (stereo unspecified),-16.3%,–
CCc1nc2c(OCc3cccc(OC)c3)cccn2c1N(C)C(=O)C(C)C,-15.6%,–
COc1ccc(C(=O)c2c3ccc([N+](=O)[O-])cc3[n+]([O-])n2CCCN)cc1,–,10 µM (active)
CCC(C(=O)NC(C)(C)C)n1c(-c2ccccc2)nc2ccccc21 (stereo unspecified),-3.62%,–
O=C(NCc1cccnc1)c1cc(C2CCCN(C(=O)C3CCCCC3)C2)on1 (stereo unspecified),1.16%,–
CCCCCCCNc1ccc(/C=C/c2ccnc3ccccc23)cc1,14.6%,–
C=CC(=O)Nc1ccc(Nc2ccnc(Nc3ccc(N4CCN(C)CC4)cc3)n2)cc1,–,10 µM (active)
O=C(Nc1ccccc1Cl)/C(Cl)=C(\Cl)S(=O)c1ccccc1 (stereo unspecified),–,10 µM (active)
COc1ccc(-c2nc(=N)sn2-c2ccccc2)cc1,-26.5%,–
C#CCOCCOCCOCCNc1nc(N2CCN(C(=O)[C@H](CCC(=O)O)n3cc(CN)nn3)CC2)nc(N2CCN(C(=O)[C@H](CCC(=O)O)n3cc(CN)nn3)CC2)n1,-8.97%,–
O=S1(=O)CC(N2CCN(Cc3ccccc3F)CC2)CN1Cc1cn(Cc2cccc(C(F)(F)F)c2)nn1 (stereo unspecified),–,inactive
CCn1c(=O)c(=O)[nH]c2c(=O)oc3ccc(S(=O)(=O)Nc4ccc(OC)cc4)cc3c21,-8.32%,–
CCC(c1nc2ccccc2[nH]1)n1c(=O)c(-c2cccs2)nc2ccccc21 (stereo unspecified),-17%,–
CN(N=O)c1ccc(C=C2c3ccccc3-c3ccccc32)cc1,-10.5%,–
Nc1nc2c(Br)ccc(Br)c2cc1C(=O)NCCc1ccccc1,-9.13%,–
CCOC(=O)N(C)c1c(CC)nc2c(OCc3ccccc3C(=O)OC)cccn12,-5.36%,–
COc1c(O)ccc2c1CN1CCc3cc4c(cc3C1C2)OCO4 (stereo unspecified),–,11.2 µM (active)
C#CCOCCOCCOCCNc1nc(N2CCN(C(=O)CCCCCCCCCCNC(=O)[C@H](CCCCN)n3cc(C)nn3)CC2)nc(N2CCN(C(=O)CCCCCCCCCCNC(=O)[C@H](CO)n3cc(CCCSC)nn3)CC2)n1,–,7.94 µM (active)
COc1cc(C(O)c2nc(-c3cnn(C)c3)cs2)ccc1F (stereo unspecified),4.96%,–

Structure (SMILES),"activity change, negative = inhibition",Potency
C=CC[C@@H](CC(=O)N[C@H](CO)Cc1ccccc1)C(=O)N[C@@H](COC(=O)[C@@H](CC=C)Cc1ccc(F)cc1)Cc1c[nH]c2ccccc12,-9.16%,–
Cn1c(Nc2cccc(Cl)c2)nc2ccccc21,-21.5%,–
C#CCOCCOCCOCCNc1nc(N2CCN(C(=O)[C@H](C(C)C)n3cc(CCO)nn3)CC2)nc(N2CCN(C(=O)[C@H]([C@@H](C)CC)n3cc(CCCN=C(N)N)nn3)CC2)n1,-7.34%,–
C=C(C)C(=O)O[C@H]1C/C(C)=C\C(=O)/C=C(\C)[C@H](O)[C@@H]2OC(=O)C(=C)[C@@H]21,–,10 µM (active)
C#CCOCCOCCOCCNc1nc(N2CCN(C(=O)Cn3cc(CCCCN)nn3)CC2)nc(N2CCN(C(=O)[C@H](CCCCN)n3cc(CCC(=O)O)nn3)CC2)n1,-4.71%,–
O=C(N/N=C/c1cccc(OCc2ccccc2)c1)c1ccc(Br)o1,-10.1%,–
C/C(=N\NC(=O)Cc1ccc(Cl)cc1)c1ccccn1,–,6.31 µM (active)
CCCCCc1c(-c2ccc(OC)c(OC)c2)ncn1CCc1ccccc1OC,-25.2%,–
SCc1nc2ccc(Cl)cc2[nH]1,-13.3%,–
Cc1ccc(-c2nc3c(C)cc(Br)cn3c2Cc2ccccc2)cc1,-17%,–
CN1CCN(c2ccc(NC(=O)c3cc(Cl)c4c(c3)OCCO4)cc2)CC1,-3.42%,–
CCOC1=C2[C@@H](CN(S(=O)(=O)c3ccc(C)cc3)[C@H]2c2ccccc2F)[C@H]2C(=O)N(Cc3ccccc3)C(=O)[C@H]2C1,-12.5%,–
CCc1nc2c(OCc3ccc(F)c(F)c3)cccn2c1N(C)C(=O)c1ccco1,3.62%,–
CCOC(=O)[C@]12CCCC=C1N(CCC1=CCCCC1)C(=O)[C@H](CC(=O)N1CCCCC1)C2,-21.2%,–
O=C(CCC(=O)N/N=C/c1ccc(Br)o1)N/N=C/c1ccc(Br)o1,-3.51%,–
CCCCCc1c(-c2cccc(Br)c2)ncn1CCc1ccccc1OC,0.147%,–
CCCCCNC(=O)Cc1ccc(OC)cc1,-18.1%,–
CC(=O)NCCNC(=O)c1cc(-c2cccc3ccccc23)nc2ccccc12,-3.45%,–
C/C(=N\NC(=O)c1ccccc1F)c1ccccn1,-13.5%,–
COc1ccc(OCC(O)CNCCNc2nccc(C(F)(F)F)n2)cc1 (stereo unspecified),-14.2%,–
CCCCC(CCCC)c1ccc(C=Nc2ccc(/C=C/c3ccnc4ccccc34)cc2)cc1,-2.48%,–
Cc1cccc(NC(=O)c2nnn(-c3cccc(C(F)(F)F)c3)c2N)c1,-9.05%,–
Fc1ccc2[nH]c3c(N4CCN(Cc5ccc6c(c5)OCO6)CC4)ncnc3c2c1,–,6.31 µM (active)
Cc1ccc(C)c(S(=O)(=O)N2CCN(c3ncnc4sccc34)CC2)c1,–,2.51 µM (active)
CCCNC(=O)C1(C)CCN1C(=O)Cc1ccc(-c2ccccc2)cc1 (stereo unspecified),-8.6%,–
